# Reference: PubChem BioAssay (NCI)
# The panel holds about 83,000 compounds, 20% with a hit somewhere; the sample as a whole holds those more often.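 Method: cells in 96-well plates; compound added at one concentration; 48 h incubation; percent growth measured; values under 10 scored active.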 Unmarked numbers belong to inactive results. Activity calls are given as the source filed them.
# Test system: OVCAR-3 ovarian
# Assay: NCI-60 one-dose screen, 48 h (100 = growth as untreated, 0 = no growth, -100 = all killed)
# Settings: 10 µM unless noted
row,Structure (SMILES),growth
1,COc1cc(O)c2c(=O)c3c(CC=C(C)C)cc(OC)c(O)c3oc2c1,1.93% (active)
2,Cc1nc2sc(C(=O)Nc3cccc4ccccc34)c(N)c2cc1C(=O)c1ccccc1,-26.4% (active)
3,Cc1cc(C(=O)CCCC(=O)c2cc(C)c(O)c(C)c2)cc(C)c1O,105%
4,FC(F)(F)c1[nH]ncc1-c1nc2ccc3[nH]ncc3c2c2c1CCCC2,9.88% (active)
5,Nc1ncnc2c1N=C(c1ccc(F)cc1)CC(c1cccc(Nc3ccnc4cc(Cl)ccc34)c1)N2 (stereo unspecified),88.9%
6,COC(=O)c1c2c(c(C)[n+]([O-])c1C)C(=O)C(NCc1ccccc1)=CC2=O,0.759% (active)
7,COc1cc(C=Nc2oc(-c3ccccc3)c(-c3ccccc3)c2C#N)cc(CN2CCCC2)c1O,105%
8,NCCCNc1nc2ccccc2c2c(=O)c3cc(Cl)ccc3sc12,-60% (active)
9,O=C(/C=C/c1cccc(Oc2ccccc2)c1)c1ccc(Nc2nc(Nc3ccc(F)cc3)nc(Nc3ccc(Cl)cc3)n2)cc1,104%
10,CCCCO[C@@H]1C=C2[C@H]3CC(C)(C)C(=O)C[C@]3(C(=O)O[C@@H]3O[C@H](CO[C@@H]4O[C@H](CO)[C@@H](OC5OC(C)C(O)C(O)C5O)[C@H](O)[C@H]4O)[C@@H](O)[C@H](O)[C@H]3O)CC[C@@]2(C)[C@]2(C)CC[C@H]3C(C)(C)C(=O)CC[C@]3(C)[C@@H]12 (stereo partly specified),48.7%
11,COc1ccc2cc(-c3nc4ccc(C)cn4c3NCc3ccco3)c(=O)[nH]c2c1,89.4%
